# Only a selection was taken, and hits are over-represented in it overall.
# CHX counter: counter-screen for Shiga toxin inhibitors: cycloheximide protein synthesis inhibition; cell reporter, cycloheximide protein synthesis inhibition counterscreen; max response, %; 300,000 compounds, 12% hits; in the data active = max response mostly above about 13%, no sharp cut-off; inactive = mostly below about 14%; note: read at 38.3 µM for the half of the compounds with a filed dose; 0% is about no effect
# Giardia FBPA inh: blocks Giardia fructose-bisphosphate aldolase activity | A8B2U2 | purified Giardia FBPA | Potency, µM (top dose mostly 59.6 µM), inactives show at the highest dose activity, negative = inhibition, actives largely listed as inhibitors | 290,000 compounds, 0.71% hits; note: potency is the fitted concentration of half-maximal effect; % is set by controls: 0 for no effect and ±100 for the full control effect; nearly all actives have a fitted effect of over 55% in size
#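 Giardia FBPA (40 nM reagent) was preincubated 10 min at RT with compound (up to 57.5 uM final), then substrate plus GAPDH/TPI/NAD/arsenate coupling system with diaphorase/resazurin was added; resorufin fluorescence (525/598 nm) was read after 20 min.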
# TbPYK inhibitor: blocks Trypanosoma brucei pyruvate kinase; TbPYK enzyme, Kinase-Glo Plus ATP luminescence, 45 min; 410,000 compounds, 0.12% hits; AID 624173; Potency, µM (top dose mostly 76.8 µM), without a hit: top-dose activity, negative = inhibition, actives largely listed as inhibitors; note: potency is the fitted concentration of half-maximal effect; % is set by controls: 0 for no effect and ±100 for the full control effect; nearly all actives have a fitted effect of over 50% in size
#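 T. brucei PYK with substrate was exposed to pin-transferred compounds across a concentration series, then started with 130 uM ADP (final). After 45 min at room temperature, Kinase-Glo Plus luminescence was read, normalized and curve-fitted.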
# RE007 growth inh: less growth of the S. pombe RE007 Vpr strain | AID 651644 | 360,000 compounds, 0.21% hits | S. pombe RE007 Vpr strain, BacTiter-Glo ATP luminescence, 24 h | Potency, µM (titrated, usually from 92.2 µM), for inactives: top-dose activity change, negative = less growth, hits mostly inhibitors; active = well fitted falling curve with a large enough effect; inconclusive = small, poorly fitted or top-dose-only effect; inactive = no such curve, though single readings can be large or run the other way; note: potency is the fitted concentration of half-maximal effect; % is set by controls: 0 for no effect and ±100 for the full control effect; nearly all actives have a fitted effect of over 50% in size
#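 Fission yeast RE007 carrying one integrated HIV-1 vpr copy, seeded at OD 0.01 in PMG+AL medium with 23 nL pinned compound. Grown 24 h at 30 degrees; viability read by BacTiter-Glo luminescence after 5 min.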
# LmPK inh: blocks Leishmania mexicana pyruvate kinase activity | Q27686 | 290,000 compounds, 0.37% hits | AID 1721 | purified LmPK, Kinase-Glo ATP luminescence, 1 h | Potency, µM (doses to about 57.5 µM), for the others: at the highest dose activity change, negative = inhibition, actives largely listed as inhibitors; note: potency is the fitted concentration of half-maximal effect; % is set by controls: 0 for no effect and ±100 for the full control effect
# Target sequence (Q27686 whole entry, looked up): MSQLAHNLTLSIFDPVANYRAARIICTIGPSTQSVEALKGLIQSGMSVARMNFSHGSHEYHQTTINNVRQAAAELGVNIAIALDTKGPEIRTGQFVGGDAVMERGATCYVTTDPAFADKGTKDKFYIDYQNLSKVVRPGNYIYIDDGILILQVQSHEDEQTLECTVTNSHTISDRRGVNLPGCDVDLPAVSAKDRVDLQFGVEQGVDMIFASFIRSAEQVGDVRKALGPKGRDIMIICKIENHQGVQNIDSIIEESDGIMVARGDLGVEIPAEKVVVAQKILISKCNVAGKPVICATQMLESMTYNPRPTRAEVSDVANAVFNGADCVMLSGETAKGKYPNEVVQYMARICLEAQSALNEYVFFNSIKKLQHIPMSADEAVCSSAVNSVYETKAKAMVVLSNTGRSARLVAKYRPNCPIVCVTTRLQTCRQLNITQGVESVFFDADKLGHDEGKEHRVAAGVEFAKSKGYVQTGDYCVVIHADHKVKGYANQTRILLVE
#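 Purified LmPK (0.1 nM) with 0.5 mM PEP and 0.1 mM ADP in imidazole buffer pH 7.2 with MgCl2/KCl, 1 h at room temperature. ATP formed was read by luciferase luminescence and normalized to no-enzyme and uninhibited controls.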
# Shiga inhibitor: Shiga toxin inhibition; Vero cells, Shiga toxin protein synthesis inhibition reporter; inhibition, % at 38.7 µM; 290,000 compounds, 9.2% hits; in the data active = inhibition mostly above about 28%, no sharp cut-off; inactive = mostly below about 43%; note: 0% is about no effect
# An asterisk follows results filed as active; i = inactive; ? = inconclusive; . = not tested or not shown; [ ] = dose if it differs, or a comment. Unless noted, calls come from the whole dose curve; as a rule, active = well fitted curve in the direction sought with a large enough effect; inconclusive = small, poorly fitted or top-dose-only effect, or another doubt; inactive = no such curve, though single readings can be large; an effect the other way counts as inactive or inconclusive.
SMILES,CHX counter,Giardia FBPA inh,TbPYK inhibitor,RE007 growth inh,LmPK inh,Shiga inhibitor
O=C(Cn1nc2ccccc2n1)N/N=C/c1cc(Cl)cc([N+](=O)[O-])c1O,1,29%,-7%,-11%,-7%,-11
CCN(CCCNC(=O)c1cc(Nc2ccccc2OC)nc2ccccc12)c1cccc(C)c1,.,.,-1%,.,.,.
CCOC(=O)c1c(C)oc2c1c(C=NCc1ccccn1)c(O)c1ccccc12,29*,?,-5%,-6%,4%,47*
Cc1noc(C)c1COc1cccc(C(=O)OC(C)C#N)c1 (centres undefined),-1,1%,-4%,12%,7%,7
O=C(NC(=S)Nc1ccc2c(c1)OCCO2)c1cccc2ccccc12,37*,-6%,-10%,-3%,2%,76*
Cc1cccc2sc(N3CCN(C(=O)c4ccco4)CC3)nc12,.,.,-9%,.,.,.
NC(=O)c1c(/N=C/c2cccs2)sc2c1CCCC2,10*,-12%,-26%,-2%,6%,21
CCC(NC(=O)c1cc(COc2ccc(OC)cc2Cl)on1)c1ccncc1 (centres undefined),64*,.,-2%,-23%,-11%,63
Cc1nn(-c2ccc(N3CCOCC3)nn2)c(C)c1CCC(=O)NCc1ccccc1,3,0%,1%,12%,3%,14
Cn1c(-c2ccc3c(c2)OCO3)cnc1NCc1ccccc1Cl,33*,?,-17%,-4%,-2%,73*
Cc1c(C(=O)NCc2cccc(Cl)c2)sc2ncnc(N(C)C3CCCCC3)c12,.,.,-2%,.,.,.
NC(=O)N/N=C/c1cc(Br)ccc1OCC(=O)NCc1ccccc1,-6,-1%,5%,1%,0%,-3
COc1ccc(NC(=O)Cn2c(=O)n(-c3ccc(OC)cc3)c(=O)c3sc4ccccc4c32)cc1,.,.,-3%,.,.,.
O=C(N/N=C/c1ccncc1)c1ccc(-n2cccc2)cc1,-2,-2%,2%,-13%,-1%,-3
COc1ccc(NC(=S)NC(=O)C2CCCCC2)cc1,-3,.,3%,-3%,-5%,-5
Cc1cc(C)c2c(c1)/C(=N/NC(=O)c1ccc(O)cc1)CCC2,22*,-1%,-4%,4%,4%,36*
O=C(O)c1ccc(/C=N/Nc2nc3ccccc3[nH]2)cc1,16*,13%,-4%,10%,0%,24
COc1cccc(-c2cn3c(n2)sc2cc(C(=O)NCCc4ccc(OC)c(OC)c4)ccc23)c1,.,.,0%,.,.,.
Cc1nc2nc(-c3ccc(F)cc3)cn2nc1C,32*,5%,?,.,?,31
ON=Cc1ccnc2ccccc12,.,.,-14%,2%,.,.
Cc1cc(C)cc(NC(=O)c2cc(Cl)sc2Cl)c1,30*,-1%,-2%,-6%,0%,23
Cc1cccn2cc(-c3ccc(S(=O)(=O)N4CCCCC4)cc3)nc12,-2,5%,1%,-13%,-6%,16
CCOC(=O)Cn1cnc(-c2ccc([N+](=O)[O-])cc2)c1,43*,1%,3%,-10%,-3%,75*
O=C(N/N=C/c1ccccc1[N+](=O)[O-])c1cccs1,41*,0%,-4%,61%,-13%,88*
COC(=O)c1cc(-c2cccc(OC)c2)on1,-1,1%,2%,?,-3%,9
SMILES,CHX counter,Giardia FBPA inh,TbPYK inhibitor,RE007 growth inh,LmPK inh,Shiga inhibitor
O=C1NCCCC2c3cc(O)c4ccccc4c3OC12N1CCCCC1 (centres undefined),12,0.56µM*,.,.,?,20
CC(C)c1ccc(OC(=O)c2cc(-c3ccc(Cl)cc3)on2)cc1,.,.,3%,.,.,.
CCOc1ccc(CNC(=O)C2=Cc3cc(Br)ccc3OC2)cc1OC,.,.,2%,.,.,.
CC(C)Oc1cccc(C(=O)Nc2ccc(CN3CCOCC3)cc2)c1,16*,-1%,-14%,-2%,2%,18
Cc1ccc(-c2nc(Nc3ccc(N4CCOCC4)cc3)c3ccccc3n2)cc1,16,-19%,-2%,1%,2%,52*
C=CCCC(=O)N1CCC(n2nccc2NC(=O)CCCc2ccccc2)CC1,13*,.,0%,-21%,-2%,20
O=C(Nc1ccc(N2CCOCC2)c(Cl)c1)c1ccccc1Cl,30*,-16%,4%,-6%,2%,60*
COc1ccc(-n2c(-c3ccc(Cl)cc3)cc3c2CC(C)(C)CC3=O)c(OC)c1,.,.,-2%,.,.,.
C/C(=C\c1ccccc1)C(=O)Nc1nc2ccc([N+](=O)[O-])cc2s1,19*,6%,3%,-22%,-2%,-5
COc1ccc(C2c3c(oc4cc(C)cc(C)c4c3=O)C(=O)N2Cc2ccco2)cc1OC (centres undefined),.,.,-7%,.,.,.
Cn1c(=O)c(-c2ccccc2)c(O)c2ccccc21,6,-10%,0%,-19%,3%,-2
O=C(CSc1nnc(-c2ccc(Cl)s2)o1)N1CCOCC1,15,-1%,.,.,-2%,62*
CC(=O)Oc1ccc(C(=O)Nc2ccc(S(=O)(=O)N3CCOCC3)cc2)cc1,-1,1%,-13%,-25%,-5%,-7
CCOC(=O)NC1(Nc2ccc(C)cc2)Oc2ccccc2O1,55*,-12%,?,-14%,4%,46*
CCCCOc1ccc(C(=O)N(Cc2ccc(C(C)C)cc2)C2CCS(=O)(=O)C2)cc1 (centres undefined),.,.,0%,.,.,.
Cc1ccccc1/C=C1\CCCc2ccccc2C1=O,45*,-2%,-16%,-16%,?,80*
CCN(CC)c1ccc(/C=N/NC(=O)c2ccc(O)cc2)cc1,49*,-7%,.,.,.,116*
Cc1c(NS(=O)(=O)c2cccs2)cccc1-c1nc2cccnc2s1,24*,16%,0%,-18%,2%,22
O=c1c2c3c(sc2nc(NCCO)n1Cc1ccco1)CCCCC3,14*,0%,0%,-2%,3%,19
Cc1ccc(CN2C(=O)C3(SCC(=O)N3c3ccc(C)c(C)c3)c3ccccc32)cc1 (centres undefined),.,.,-18%,.,.,.
CC(C)[C@H]1COC(c2cc(Cl)cc(Cl)c2)=N1,-4,1%[89.2 µM],.,.,.,i
CCOC(=O)c1nc(C)n(-c2ccc(Cl)cc2)n1,20*,-15%,-5%,19%,-2%,12
O=C1NN(C(=O)Nc2ccc(Br)cc2)C(c2ccccc2)C1c1ccccc1 (centres undefined),9,-5%,.,.,.,54*
CCCCN(C)c1nc2c(S(=O)(=O)c3ccc(CC)cc3)nnn2c2ccc(Cl)cc12,.,.,-8%,.,.,.
Cc1ccc(S(=O)(=O)NC(=O)C2(C)CCN2C(=O)c2ccc(C(F)(F)F)nc2C)cc1 (centres undefined),.,.,3%,2%[18.4 µM],.,.
